FLuc modulator: firefly luciferase modulation, counter-screen for miR-21 project; Potency, µM (titrated, usually from 57.5 µM), most hits filed as inhibitors; actives 6.9% (n = 360,000); P08659; purified FLuc, Km substrates, luminescence inhibition; also: nearly all actives have a fitted effect of over 55% in size
Target sequence (P08659 whole entry, looked up): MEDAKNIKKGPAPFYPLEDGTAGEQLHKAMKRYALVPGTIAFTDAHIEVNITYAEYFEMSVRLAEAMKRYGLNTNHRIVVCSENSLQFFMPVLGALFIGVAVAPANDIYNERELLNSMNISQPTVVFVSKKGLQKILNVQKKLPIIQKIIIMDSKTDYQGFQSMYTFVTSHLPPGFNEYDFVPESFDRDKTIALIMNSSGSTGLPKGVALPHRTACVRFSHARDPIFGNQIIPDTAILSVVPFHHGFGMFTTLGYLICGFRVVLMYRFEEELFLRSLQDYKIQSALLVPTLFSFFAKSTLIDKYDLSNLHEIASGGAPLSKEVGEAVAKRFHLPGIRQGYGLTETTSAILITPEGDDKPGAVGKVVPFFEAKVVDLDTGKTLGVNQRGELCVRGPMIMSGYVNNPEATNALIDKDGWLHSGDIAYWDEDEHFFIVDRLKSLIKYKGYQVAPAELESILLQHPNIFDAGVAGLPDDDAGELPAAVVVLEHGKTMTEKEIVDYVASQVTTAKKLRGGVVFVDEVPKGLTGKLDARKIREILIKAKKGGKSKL
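Purified P. pyralis luciferase, 10 nM final, with Km-level 10 uM D-luciferin and 10 uM ATP in 50 mM Tris acetate pH 7.5, 10 mM Mg acetate, 0.01% Tween-20, 0.05% BSA; 6-point qHTS titration about 60 µM downward; luminescence read.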
ELG1 genotoxic: inducers of genotoxicity in HEK293T ELG1-luciferase cells | HEK293T ELG1-luciferase reporter, luminescence, 16 h | actives 1.3% (n = 330,000) | Potency, µM (titrated, usually from 46 µM), most hits filed as activators | AID 504466; also: nearly all actives have a fitted effect of over 60% in size
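Screening used a luciferase reporter fused to human ELG1 in HEK293T cells. Luminescence was read on a CCD plate imager after 16 hr exposure and 30 min ONE-Glo incubation.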
Rab9 promoter act: Rab9 promoter activation; Potency, µM (doses to about 9.22 µM), usual class: activators; Huh7 Rab9 promoter-luciferase reporter, luminescence, 24 h; actives 2.8% (n = 320,000); also: nearly all actives have a fitted effect of over 60% in size
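Luciferase signal after 10 min detection reagent at ambient indicates Rab9 promoter upregulation; stably transfected Huh7 cells were treated 24 h with compound in DMSO at 37 °C, 5% CO2.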
NPC1 prom act: NPC1 promoter activation | actives 2.4% (n = 320,000) | Potency, µM (highest dose often 9.22 µM), actives largely listed as activators | Huh7 NPC1 promoter luciferase reporter, 24 h; also: nearly all actives have a fitted effect of over 60% in size
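Huh7 cells stably carrying NPC1 promoter–luciferase, plated in Opti-MEM with 10% FBS for 2 h, were exposed to compound in DMSO for 24 h at 37 °C; luciferase reagent was added for 10 min and luminescence read.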
SMN2 splice enh: SMN2 splice variant enhancement; HEK293 SMN2-luciferase splicing reporter, luminescence, 30-36 h; Potency, µM (top dose mostly 46.1 µM), actives largely listed as activators; actives 2.8% (n = 210,000); AID 1458; also: nearly all actives have a fitted effect of over 55% in size
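qHTS luciferase splicing reporter: luminescence rises when SMN2 exon 7 is included in transfected HEK293 cells. Compound exposure lasted 30-36 h at 37C, with 4.5 mM final sodium butyrate as control, followed by a ONE-Glo read.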
ELG1 DNA repair: ELG1-dependent DNA repair inhibition; HEK293T ELG1-luciferase reporter, luminescence, 16 h; DNA damage induced by 5-fluorouridine; Potency, µM (titrated, usually from 46.1 µM), hits mostly inhibitors; actives 2.3% (n = 330,000); AID 504467; also: nearly all actives have a fitted effect of over 55% in size
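Overnight (16 hr) co-exposure of 2,000 cells/well to 5-fluorouridine and compound at 37 °C preceded detection. Luciferase was quantified via ONE-Glo luminescence; loss of signal denotes inhibition.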
Of the large screens only hits and unclear results are named; the others gave an inactive call. Sampled rows, rich in hits. Any-hit rate of the full collection: about 9.3%. Calls follow the shape of the dose curve; as a rule, active = well fitted curve in the direction sought with a large enough effect; inconclusive = small, poorly fitted or top-dose-only effect, or another doubt; inactive = no such curve, though single readings can be large; an effect the other way counts as inactive or inconclusive.

N#C/C(=C/c1ccc(-c2cc(C(=O)O)cc(C(=O)O)c2)o1)c1nc2ccccc2s1	FLuc modulator 2.1µM
N#Cc1c(NC(=O)/C=C/c2ccco2)sc2c1CCCC2	FLuc modulator 4.8µM, ELG1 genotoxic 2.9µM, Rab9 promoter act inconclusive, NPC1 prom act inconclusive, SMN2 splice enh 3.5µM, ELG1 DNA repair inconclusive
Nc1nc2c(s1)CCc1c-2cnn1-c1ccccc1	FLuc modulator 6.75µM, Rab9 promoter act inconclusive, NPC1 prom act 0.794µM, SMN2 splice enh 11.2µM, ELG1 DNA repair inconclusive
Brc1ccccc1/C=N/Nc1ccc2ccccc2n1	FLuc modulator 2.1µM, ELG1 genotoxic inconclusive, Rab9 promoter act 4.5µM, NPC1 prom act 3.5µM, SMN2 splice enh 7.9µM, ELG1 DNA repair inconclusive
COC(=O)CSc1nc(N)c2c3c(sc2n1)C(c1ccccc1)SC(c1ccccc1)C3 (stereo unspecified)	none
O=C(Oc1ccc2ccccc2c1)C1CCC1	FLuc modulator 24µM (no result: SMN2 splice enh)
COc1ccc2oc(C(=O)OCC(=O)NC3(C#N)CCCC3)c(C)c2c1	none (no result: SMN2 splice enh)
COc1ccc(N=CC2=C(O)c3ccccc3C2=O)c(OC)c1	FLuc modulator 0.0757µM, ELG1 genotoxic 0.0651µM, Rab9 promoter act 0.708µM, NPC1 prom act inconclusive, ELG1 DNA repair inconclusive
O=C1ON=C(c2ccccc2)/C1=C/c1ccc(OS(=O)(=O)c2ccccc2)cc1	none
CCOc1ccc(C2CC(=O)n3nc(C45CC6CC(CC(C6)C4)C5)nc3S2)cc1OC (stereo unspecified)	none
CCSc1nnc(NC(=O)c2cc(C)nc3ccccc23)s1	none
CC(C)(C)C1CCc2c(sc3nc(-c4cc5ccccc5oc4=O)[nH]c(=O)c23)C1 (stereo unspecified)	none (no result: ELG1 genotoxic, Rab9 promoter act, NPC1 prom act, SMN2 splice enh, ELG1 DNA repair)
COc1ccc(C(=O)CN2C(=O)NC3(CCCc4ccccc43)C2=O)c(OC)c1 (stereo unspecified)	none (no result: SMN2 splice enh)
Cc1ccnc(NC(=O)c2ccc3c(c2)C(=O)N(CC2CCCO2)C3=O)c1 (stereo unspecified)	FLuc modulator 21.3µM
C=CCn1c(-c2cccs2)nc2nc3ccccc3nc21	FLuc modulator 19µM, ELG1 genotoxic inconclusive, SMN2 splice enh 2.8µM
COC(=O)Cc1c(C)c2ccc(OCc3nn[nH]n3)c(C)c2oc1=O	FLuc modulator inconclusive
CCCc1nc2ccccc2c(C(=O)OCC(=O)NCc2ccco2)c1CC	ELG1 DNA repair inconclusive
O=C(c1cc(COc2cccc(C(F)(F)F)c2)on1)N1C[C@@H]2CCC[C@H]1C2	FLuc modulator 24µM, ELG1 genotoxic inconclusive, Rab9 promoter act inconclusive, ELG1 DNA repair inconclusive (no result: SMN2 splice enh)
O=C(COc1cc(F)ccc1[N+](=O)[O-])Nc1ccc2c(c1)OCO2	FLuc modulator inconclusive, ELG1 DNA repair inconclusive (no result: SMN2 splice enh)
Cn1c(-c2ccncc2)nc2ccccc21	none (no result: SMN2 splice enh)
CCN(CC)CCn1c2ccccc2c2nc3ccc([N+](=O)[O-])cc3cc21	FLuc modulator inconclusive, ELG1 genotoxic 23µM, ELG1 DNA repair inconclusive (no result: SMN2 splice enh)
COc1cc2cnc(-c3ccccc3)c(-c3cc(OC)c(OC)c(OC)c3)c2cc1OC	ELG1 DNA repair 9.2µM (no result: SMN2 splice enh)
O=C(O)COn1c(-c2ccccc2)nc2ccc([N+](=O)[O-])cc21	FLuc modulator 15µM, Rab9 promoter act inconclusive, ELG1 DNA repair inconclusive
CC(=O)NNS(=O)(=O)c1scc(S(=O)(=O)c2ccc(Cl)cc2)c1C	none (no result: SMN2 splice enh)
COc1ccc2c(c1)CCc1c-2n[nH]c1C(=O)NCCC(C)C	FLuc modulator 1.3µM, ELG1 genotoxic 2.6µM, Rab9 promoter act 0.79µM, NPC1 prom act 1µM, ELG1 DNA repair inconclusive (no result: SMN2 splice enh)
CC1CN(S(=O)(=O)c2cccc(C(=O)NNC(=O)C(C)Oc3ccccc3F)c2)CC(C)O1 (stereo unspecified)	none (no result: SMN2 splice enh)
Cc1ccc(/C=C/C(=O)c2ccccc(=O)c2O)c(C)c1	FLuc modulator inconclusive, ELG1 genotoxic inconclusive
CC(C)(C)C(=O)O/N=C(\N)COc1cccc(Cl)c1	FLuc modulator 17µM (no result: SMN2 splice enh)
O=C(Nc1nc2ccc(F)cc2s1)c1ccc(N2CCCC2=O)cc1	ELG1 genotoxic 0.461µM, Rab9 promoter act 0.316µM, NPC1 prom act 0.398µM, ELG1 DNA repair inconclusive (no result: SMN2 splice enh)
Cc1oc(=O)c(NC(=O)c2ccccc2)cc1C(C)O (stereo unspecified)	none (no result: SMN2 splice enh)
CCOC(=O)c1cnc2c(-c3ccccc3)cnn2c1C	FLuc modulator 1.9µM, ELG1 genotoxic 8.2µM, Rab9 promoter act 1.6µM, NPC1 prom act 2.5µM, SMN2 splice enh 11µM, ELG1 DNA repair inconclusive
Cc1ccccc1N1CCN(CCCCN2C(=O)C3CCCN3C2=O)CC1 (stereo unspecified)	none
COc1ccc(C(=O)NC(=S)NC(C)(C)C)cc1Br	FLuc modulator 11µM, Rab9 promoter act inconclusive, ELG1 DNA repair inconclusive
COC(=O)CCCNC(=O)c1ccc(S(=O)(=O)NCc2ccco2)cc1	none (no result: SMN2 splice enh)
Cc1cc(NC(=O)CSc2nc3c(C)c(C)ccc3cc2C)no1	none (no result: SMN2 splice enh)
O=C(Nc1ccc(OCC(=O)N2CCOCC2)cc1)c1ccccc1Cl	FLuc modulator 1.7µM, ELG1 genotoxic inconclusive, ELG1 DNA repair inconclusive (no result: SMN2 splice enh)
CCOc1ccc(-c2cccc(NS(=O)(=O)c3ccccc3[N+](=O)[O-])c2)nn1	ELG1 DNA repair inconclusive (no result: SMN2 splice enh)
Cc1ccc(NC(=O)CCNC(=O)c2ccccc2Cl)cc1S(=O)(=O)N1CCOCC1	ELG1 DNA repair inconclusive (no result: SMN2 splice enh)
NS(=O)(=O)c1ccc(CCNCc2ccccc2OCc2ccc(F)cc2)cc1	ELG1 DNA repair 11.6µM (no result: SMN2 splice enh)
Cc1cc(Nc2ccccc2)nc(NCc2ccccc2)n1	ELG1 DNA repair 4.6µM
O=C(Nn1cnnc1)c1cc2c(s1)CCCCC2	FLuc modulator 6.7µM, ELG1 genotoxic inconclusive, SMN2 splice enh inconclusive, ELG1 DNA repair inconclusive
CCCCNC(=O)Nc1ccc(C2SCCS2)cc1	FLuc modulator 15µM, ELG1 genotoxic inconclusive, Rab9 promoter act inconclusive, NPC1 prom act inconclusive, ELG1 DNA repair inconclusive (no result: SMN2 splice enh)
CC12CCC(c3nnc(SCc4ccc(Cl)cc4)nc31)C2(C)C (stereo unspecified)	none
O=C(c1ccccc1)c1ccc(OC(=O)C2CCCCC2)cc1	FLuc modulator 13µM (no result: SMN2 splice enh)
COc1ccc(Cl)cc1C(=O)NNC(=S)NC(=O)c1cc(-c2ccc(Cl)cc2)nc2ccccc12	none
CCOC(=O)CCc1c(C)c2ccc(OCC(=O)N(CC)CC)c(C)c2oc1=O	ELG1 DNA repair 18µM (no result: SMN2 splice enh)
N#Cc1c(-n2ncnc2-c2ccc(F)cc2)sc2c1CCCCC2	FLuc modulator 0.426µM (no result: ELG1 genotoxic, Rab9 promoter act, NPC1 prom act, ELG1 DNA repair)

Screens deposited in PubChem BioAssay by National Center for Advancing Translational Sciences (NCATS).
